# Screening results as filed in PubChem BioAssay.
# TRHR agonist – qHTS for Small Molecule Agonists and Allosteric Enhancers of Human TRH Receptor: Primary Screen for Agonists. TRHR cells, calcium flux fluo-8, FDSS agonist mode. activation, % at 2 µM. hit rate 0.18% among 360,000. AID 493084, 2011; further: 0% is about no effect
#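 Steps: seed TRHR cells overnight; add fluo-8 no-wash Ca dye, RT 30 min–1.5 h; record 10 s baseline; pin-transfer compounds; monitor fluorescence 1 cycle/s for the agonist window. Calcium increases flag candidate agonists.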
# D1 agonist – Allosteric Agonists of the Human D1 Dopamine Receptor: qHTS; HEK293 T-REx D1 cells, calcium flux, agonist mode; activation, % at 2 µM; hit rate 1% among 360,000; AID 504660, 2011; further: 0% is about no effect
# Target sequence (P21728 whole entry, looked up): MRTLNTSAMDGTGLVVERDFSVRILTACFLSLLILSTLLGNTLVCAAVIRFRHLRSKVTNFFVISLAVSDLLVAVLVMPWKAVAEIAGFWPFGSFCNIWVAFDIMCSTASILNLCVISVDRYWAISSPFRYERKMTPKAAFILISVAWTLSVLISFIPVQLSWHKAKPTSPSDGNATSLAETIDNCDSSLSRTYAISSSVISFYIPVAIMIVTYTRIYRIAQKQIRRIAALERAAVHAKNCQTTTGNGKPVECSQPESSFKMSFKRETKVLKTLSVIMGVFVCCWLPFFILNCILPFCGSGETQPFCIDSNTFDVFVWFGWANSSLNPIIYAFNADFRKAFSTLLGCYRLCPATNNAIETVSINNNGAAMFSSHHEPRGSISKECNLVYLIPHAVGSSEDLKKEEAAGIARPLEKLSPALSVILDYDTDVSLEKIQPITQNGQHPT
#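 Agonism was scored from calcium flux recorded over 180 s (1 read/s) after pintool compound addition, following a 10-cycle baseline. Cells were inducible force-coupled HEK293 TREx D1, plated overnight at 30 C and loaded with no-wash calcium dye.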
# D1 antagonist – Antagonist of Human D 1 Dopamine Receptor: qHTS | HEK293 TREx D1 cells, calcium flux, dopamine EC80; stronger effect = lower value | activity change, negative = inhibition, % at 10 µM | hit rate 3.2% among 360,000 | AID 504652, 2011; in the data active means activity change below about -30%; further: on the % scale 0 is the no-effect control and ±100 the full control effect
#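 Calcium flux readout: force-coupled, inducible Hek293 Trex D1 line, cells induced overnight at 30 C with tetracycline, dye-loaded 30–90 min at RT. Antagonism scored against EC80 dopamine challenge given 180 s after compound.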
# TRHR PAM – qHTS for Small Molecule Agonists and Allosteric Enhancers of Human TRH Receptor: Primary Screen for Enhancers; TRHR cells, fluo-8 calcium fluorescence, EC20 TRH enhancement; enhancement, % at 2 µM; hit rate 0.66% among 360,000; AID 493056, 2011; in the data active means enhancement above about 30%; further: 0% is about no effect
#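 TRHR-expressing cells loaded with fluo-8 calcium dye were read kinetically (ex 480/em 530) during compound addition, then stimulated with an EC20 of TRH (10 nM final). Enhancement of the Gq-mediated intracellular calcium response was scored.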
# D1 potentiator – Potentiators of Human D1 Dopamine Receptor: qHTS. potentiation, % at 10 µM. hit rate 0.036% among 360,000. HEK293 TREx D1 cells, calcium flux, dopamine EC20 potentiation. AID 504651, 2011; in the data active means potentiation above about 30%; further: 0% is about no effect
# * hit, by the source's call; . = no result given; ! = a repeat was not active. Only some compounds are listed: those with a hit (about 4.7% of all), similar ones and a draw of the others. Unless noted, no stated cut-off is given here; in the data, active means activation above about 30%; inactive means the rest.
SMILES,TRHR agonist,D1 agonist,D1 antagonist,TRHR PAM,D1 potentiator
CCOc1ccc(CNC(=O)c2cnc(SC)nc2C)cc1,0,6,-21,-2,-2
N#Cc1c(NC(=O)CSc2nc3ccccc3s2)sc2c1CCCC2,-2,6,7,-3,-4
O=C(c1cccc(NS(=O)(=O)c2ccccc2)c1)N1CCCCC1,0,-1,11,-7,-4
O=c1c(Cl)c2oc3ccccc3nc-2c2ccccc12,18,75*,49,13,0
CCOc1ccc(-c2nnc(SCC(=O)Nc3cccc(Cl)c3C)o2)cc1,1,22,-35*,0,0
CC(C)n1cc(CN2CCC(C(=O)Nc3cccc(-c4cccc(Cl)c4)c3)CC2)cn1,2,41*,-21,4,-4
O=Cc1cn(-c2ccccc2)nc1-c1ccc(F)cc1,-1,1,-12,2,-4
CCOC(=O)C1CCN(C(=O)COC(=O)c2cccc(F)c2)CC1,0,5,0,36*,-2
O=C(Nc1cccc(C(F)(F)F)c1)c1ccc2c(c1)nnn2C1CCCC1,1,6,2,5,2
Clc1ccc(CN2C3=NCCCN3c3ccccc32)cc1,0,72*,-60*,3,-9
CCN(CC)C(=O)c1ccc(COc2ccc(Cl)c(C)c2)o1,0,8,-31*,0,-18
O=C(NCCCn1ccnc1)C(=O)NCC1OCCCN1S(=O)(=O)c1ccc(Cl)cc1 (stereo unspecified),0,0,-51*,-1,-5
O=C(NCc1nc(-c2ccc(C(F)(F)F)cc2)no1)Nc1ccc(OC(F)(F)F)cc1,2,10,-37*,-1,-9
Cc1cc(C)cc(OCC(=O)Nc2ccc(-c3nc4ccccc4o3)cc2)c1,2,9,-32*,-4,-3
O=C(CSc1ccc2nc(-c3ccccc3)cn2n1)Nc1ccccc1C(F)(F)F,-1,0,-71*,6,-3
COc1cccc(NC(=O)CN2C(=O)NC(C)(c3ccc(C)cc3)C2=O)c1 (stereo unspecified),-3,34*,-2,6,-9
CCC(=O)c1ccccc1OCCCn1cncn1,0,1,-31*,-4,-8
Cc1nnc(SCC(=O)N2CCN(c3ccccc3)CC2)n(N)c1=O,0,3,3,38*,-1
CCOC(=O)c1ccc(NC(=S)NC(=O)c2cncc(Br)c2)cc1,-1,0,-6,8,3
O=C(CCCn1c(=O)c2ccccc2n(CC(=O)Nc2cccc(C(F)(F)F)c2)c1=O)NCc1ccc2c(c1)OCO2,0,-1,-20,-1,0
CCOc1ccc(NC(=O)c2c(Nc3ccc(OC)cc3OC)sc(C(=O)c3ccc(Cl)cc3)c2N)cc1,2,49*,-25,5,-1
Cc1cc(C)cc(Nc2cc(C(=O)NCCCN(C)C3CCCCC3)c3ccccc3n2)c1,9,44*,-26,3,-1
COc1ccc(OC)c(NS(=O)(=O)c2ccc(Br)s2)c1,-1,3,10,-10,-2
COc1ccc(NC(=O)CSC2=Nc3ccccc3C3=NC(Cc4ccccc4)C(=O)N23)cc1 (stereo unspecified),0,11,-6,7,2
Cc1oc(-c2cccc(Cl)c2)nc1CN1CCC(C(=O)NC2CC2)CC1,0,3,5,-8,-4
SMILES,TRHR agonist,D1 agonist,D1 antagonist,TRHR PAM,D1 potentiator
COc1cccc2cc(C(=O)NCc3ccccc3)c(=N)oc12,0,5,0,-3,-1
O=C(COc1ccc(Cl)cc1)Nc1ccc2nc(SCC(=O)N3CCOCC3)sc2c1,1,11,-36*,-1,-2
O=C1/C(=C/c2ccc(Br)cc2)Oc2cc(O)ccc21,14,45*,-10,0,-6
CC1CCC(NC(=O)c2ccc3c(c2)N(Cc2cccc(Cl)c2)C(=O)c2ccccc2S3(=O)=O)CC1 (stereo unspecified),1,4,-16,-7,-7
Cc1c(F)cccc1NC(=O)C1CCCN1S(=O)(=O)c1ccc(F)cc1 (stereo unspecified),1,-1,-2,2,-2
O=C(NCCCn1ccnc1)c1cc2ccccc2oc1=O,0,1,0,7,-4
COc1ccc(OC)c(NS(=O)(=O)c2ccc(-c3cc(C)no3)s2)c1,0,6,-10,-3,2
CCOc1ccc(-n2c(=O)c3c(C)c(C)sc3n(Cc3ccccc3C)c2=O)cc1,1,-1,-73*,-5,5
COc1ccc(F)cc1C(=O)C1CCCN(C(=O)c2ocnc2C)C1 (stereo unspecified),-1,1,-32*,2,-1
COCc1nc2ccccc2n1Cc1cccc(C)c1,-1,6,-22,-7,1
O=C(c1ccc2c(c1)N(Cc1ccc(F)cc1)C(=O)c1ccccc1S2(=O)=O)N1CCCCCC1,1,8,8,-14,4
COc1ccc(NCc2cc3cc4c(cc3n(CC(=O)Nc3cc(C)ccc3C)c2=O)OCCO4)cc1,0,3,5,-2,-1
CCOc1ccc(NC(=O)CC2C(=O)N(c3cccc(C)c3)C(=O)N2Cc2ccco2)cc1 (stereo unspecified),0,3,-17,-3,2
COc1ccc(Cn2ccc3nc(C)c(C(=O)NCc4cccc(OC)c4)cc3c2=O)cc1,-1,0,-9,4,2
CN1CCN(/C(=N\O)c2nonc2N)CC1,0,5,-42*,-8,-10
CSC1=NC2(CCN(C(=O)NC3CCCCC3)CC2)N=C1c1ccc(C)cc1,-1,-1,0,12,1
Cc1cc(C)c(S(=O)(=O)N2CCN(C(=O)C3COc4ccccc4O3)CC2)c(C)c1 (stereo unspecified),0,2,-4,36*,0
Cc1cc(NC(=O)CSCC(=O)Nc2ccccc2N2CCCCC2)no1,1,4,-2,-3,-2
COc1cc(NC(=O)CCc2c(C)nn(-c3ccc4nnc(C)n4n3)c2C)cc(OC)c1OC,-1,2,18,4,-3
CSc1ncccc1C(=O)N1CCCC(C(=O)c2ccc3ccccc3c2)C1 (stereo unspecified),0,27,-10,20,-6
O=C(CSc1nnnn1-c1cccc2c1CCCC2)N1CCCC1,0,38*,3,7,-5
O=C(Nc1nc(-c2ccc(-c3ccccc3)cc2)cs1)c1cc([N+](=O)[O-])ccc1N1CCOCC1,-3,0,-36*,-3,-7
